KDM5B inh: blocks human KDM5B histone demethylase activity. Potency, µM (top dose mostly 57.7 µM), hits mostly inhibitors. AID 1347165. 2.6% of 220,000 active. Q9UGL1. KDM5B demethylase, FDH-coupled NADH fluorescence (FDH is formaldehyde dehydrogenase); also: nearly all actives have a fitted effect of over 70% in size
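KDM5BΔAP (200 nM final) in 50 mM HEPES pH 7.5, 0.01% Tween-20 was preincubated 10 min at RT with compound over a concentration range. Substrate mix (H3K4me3 12.5 µM, α-KG 25 µM, Fe²⁺, ascorbate, NAD⁺, FDH) was added, and NADH fluorescence change over 30 min gave dose-response curves.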
IP6K1 inh: blocks human inositol hexakisphosphate kinase 1; IP6K1 kinase, ADP-Glo luminescence, 2 h; stronger effect = lower value; activity change, % (series mostly up to about 58 µM); 0.81% of 140,000 active; in the data active = activity change below about -25%
Target sequence (Q92551 whole entry, looked up): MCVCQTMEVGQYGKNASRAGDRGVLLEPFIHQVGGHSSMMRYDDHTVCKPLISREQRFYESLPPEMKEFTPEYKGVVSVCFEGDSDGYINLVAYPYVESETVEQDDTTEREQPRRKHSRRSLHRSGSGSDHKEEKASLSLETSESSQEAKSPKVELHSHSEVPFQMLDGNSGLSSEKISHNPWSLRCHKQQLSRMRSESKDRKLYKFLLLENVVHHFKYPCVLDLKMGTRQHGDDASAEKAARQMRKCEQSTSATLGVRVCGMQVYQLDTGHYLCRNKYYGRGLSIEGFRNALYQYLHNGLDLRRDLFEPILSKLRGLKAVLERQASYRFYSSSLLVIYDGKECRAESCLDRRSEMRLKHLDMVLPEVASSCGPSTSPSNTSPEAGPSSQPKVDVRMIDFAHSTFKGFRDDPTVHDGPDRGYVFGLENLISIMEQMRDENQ
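ADP-Glo luminescence measures ADP made by human IP6K1 during a 2 h RT reaction with ATP/IP6 (mix at 1.3 mM/130 uM); top library doses 57.5 and 19.1 uM final.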
HEK293 viab: cell viability loss counter-screen; 0.12% of 150,000 active; Potency, µM (top dose mostly 57.1 µM), actives largely listed as cytotoxic; HEK-293-SNCA-luc viability, GF-AFC fluorescence, 24 h; AID 1671193; also: nearly all actives have a fitted effect of over 30% in size
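Cytotoxicity counterscreen: after 24 h compound treatment of genome-edited SNCA-luciferase HEK-293 cells, live-cell protease substrate GF-AFC read by fluorescence after 30 min; activity scaled between DMSO (0%) and medium-only (-100%), curves Hill-fitted.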
SNCA expr inh: reduces expression of the alpha-synuclein gene. AID 1671194. HEK-293 SNCA-luciferase knock-in, luminescence, 24 h. Potency, µM (highest dose often 57.2 µM), usual class: inhibitors. 0.17% of 140,000 active; also: nearly all actives have a fitted effect of over 45% in size
Large screens that a line does not name were inactive. Compounds with a hit are over-represented: about 2.9% of the library has one in this group of screens. Unless noted, calls follow the shape of the dose curve; as a rule, active = well fitted curve in the direction sought with a large enough effect; inconclusive = small, poorly fitted or top-dose-only effect, or another doubt; inactive = no such curve, though single readings can be large; an effect the other way counts as inactive or inconclusive.

COCc1ccc2c(c1)c(OC(C)(C)C(=O)NC1CCOCC1)nn2Cc1ccccc1	KDM5B inh 28µM
Cn1c(=O)c2c(ncn2CC(COCc2ccc(F)cc2)OCc2ccc(F)cc2)n(C)c1=O (stereo not drawn)	none (no result: IP6K1 inh, HEK293 viab, SNCA expr inh)
CCCc1noc(-c2ccn3c(CNC(=O)c4ccc(F)c(Cl)c4)nnc3c2)n1	KDM5B inh inconclusive
CC(C)=CC1C(C(=O)Nc2ccc(C)cc2C)C1(C)C (stereo not drawn)	none (no result: IP6K1 inh, HEK293 viab, SNCA expr inh)
CN(C)C(=O)NCC(=O)N1C[C@@H](C(=O)O)[C@H](c2ccc3c(c2)OCO3)C1	none
COC[C@H]1NC(=O)CC[C@H]1C(=O)N1CCN(c2cccc(OC)c2)CC1	none (no result: KDM5B inh)
COc1ccc(NC(=O)c2ccc(Cn3ccn4nc5c(c4c3=O)CCCC5)cc2)cc1	none
N#Cc1cc2c(=O)n(CCc3n[nH]c4c3CCCC4)ccc2[nH]c1=O	KDM5B inh 31.6µM
Cn1cc(-c2cccc(CCOc3cnc4c(ccn4CC(=O)O)c3)c2)cn1	KDM5B inh 40µM
Cc1ccc2[nH]c(=O)cc(C(=O)N3CCOC(CCCC(C)C)C3)c2c1 (stereo not drawn)	KDM5B inh 28µM
COc1ccc(-c2cccc(CCOc3cnc4c(ccn4CC(=O)O)c3)c2)c(C)c1	KDM5B inh 40µM
CCn1ccnc1C1CCN(C(=O)Cn2cccnc2=O)CC1	KDM5B inh inconclusive
CCCc1noc(-c2ccn3c(CNC(=O)c4ccco4)nnc3c2)n1	KDM5B inh 28.2µM
Cc1cc(NC(=O)c2cc3n(n2)CC(c2ccc4c(c2)OCO4)OC3)ccc1F (stereo not drawn)	KDM5B inh 28.2µM
O=C(Cc1c[nH]c2ncc(-c3ccc(Oc4ccccc4)cc3)cc12)NCc1cccnc1	KDM5B inh inconclusive, HEK293 viab inconclusive, SNCA expr inh inconclusive
O=C1CCC(C(=O)N2CCc3nc(-c4cccc(F)c4)[nH]c3C2)NC(=O)N1 (stereo not drawn)	KDM5B inh 22µM
O=C(Nc1ccc(S(=O)(=O)N(Cc2ccccc2)c2ccccc2)cc1)c1ccc(F)cc1	IP6K1 inh -27.7
CC(=O)Nc1ccc2nc(SCc3cccc(Br)c3)sc2c1	none (no result: IP6K1 inh, HEK293 viab, SNCA expr inh)
COCc1ccc2c(c1)c(OC(C)(C)C(=O)NCC(F)(F)F)nn2Cc1ccccc1	KDM5B inh inconclusive
CC1(C(=O)NCCc2ccccn2)CCc2cnc(NCc3ccccc3)nc21 (stereo not drawn)	KDM5B inh 32µM, SNCA expr inh inconclusive
CC(C)C(=O)Nc1cccc(NC2=NS(=O)(=O)c3ccccc32)c1	none
O=c1c2cc(-c3cccs3)nn2ccn1CC(O)c1ccccc1 (stereo not drawn)	KDM5B inh inconclusive
c1cn(CCc2noc(C3CCCO3)n2)c(-c2nc3c(s2)CCCC3)n1 (stereo not drawn)	KDM5B inh 32µM
CC(C)(C)C(=O)NCCNC(=O)c1ccc(-c2cncnc2)cc1	none (no result: KDM5B inh, HEK293 viab, SNCA expr inh)
Cc1cn2nc(C(=O)NCCc3cccs3)cc2c(N2CCSCC2)n1	KDM5B inh 14µM
Cc1nc(CC(=O)NCc2ccc3[nH]c(-c4ccc(F)cc4)c(C)c3c2)cs1	KDM5B inh 32µM
C1CCC(c2nc(CCOCC3CCOCC3)no2)NC1 (stereo not drawn)	KDM5B inh 32µM
CNC(=O)c1ccc2c(c1)NC(C)(CNc1ccccc1)CO2 (stereo not drawn)	KDM5B inh inconclusive
Cc1ccc(-c2nnc3ccc(N4CCCCC4)nn23)nc1	KDM5B inh 31.6µM
O=C(NCc1ccccc1Cl)C1CCN(c2ncnc3nc[nH]c23)CC1	none (no result: IP6K1 inh, HEK293 viab, SNCA expr inh)
CNc1ncccc1C(=O)N1CCc2nc(-c3cn[nH]c3)[nH]c2C1	KDM5B inh 28µM
O=C(CCc1nnn2c1CN(C(=O)NCCc1ccccc1)CC2)N1CCCC1	none
O=C(c1cc(Br)cn2ccnc12)N1CCN(c2ncccn2)CC1	KDM5B inh inconclusive
COCc1nc(-c2ccc(OC3CCN(C(=O)c4nn(C)c5ccccc45)C3)cc2)no1 (stereo not drawn)	SNCA expr inh inconclusive
CN1Cc2cccn2CC1CNC(=O)c1nn(C)c2ccccc12 (stereo not drawn)	KDM5B inh 16µM
O=C(c1cnn2ccccc12)N1CCC(Cc2cccc(CO)c2)C1 (stereo not drawn)	KDM5B inh 28µM, SNCA expr inh inconclusive
CCc1ccc(NC(=O)c2cc3n(n2)CC(c2ccc4c(c2)OCO4)OC3)cc1 (stereo not drawn)	KDM5B inh 31.6µM
O=C(CCc1ccccc1)NCC(=O)N1CCN(c2ccccn2)CC1	KDM5B inh inconclusive
Cc1nn(C)c(C)c1C(=O)N[C@@H]1CN(c2ncccn2)C[C@H]1CO	KDM5B inh 20µM
CCCc1cc(C(=O)N2CCC3(CC2)CN(C(C)CCC)C(=O)O3)n[nH]1 (stereo not drawn)	KDM5B inh 28µM
O=C(c1nc(-c2cccc(C(F)(F)F)c2)c2cnccn12)N1CCOCC1	KDM5B inh 10µM
CC(C)CNc1ccc2c(n1)C(C)(C(=O)Nc1cccnc1)CN(Cc1ccccc1)C2 (stereo not drawn)	KDM5B inh 31.6µM, SNCA expr inh inconclusive
c1ccc(-c2ccccc2Nc2cnc3ccc(N4CCOCC4)nn23)cc1	HEK293 viab inconclusive
CC1(C(=O)N2CCC(c3ccccc3)CC2)COCc2cnc(Nc3ccccc3)nc21 (stereo not drawn)	KDM5B inh inconclusive, HEK293 viab inconclusive, SNCA expr inh inconclusive
CO[C@H]1[C@H](NC(=O)c2cc(=O)[nH]c(=O)[nH]2)c2ccccc2C12CCNCC2	none
COc1ncccc1-c1nccc2c(=O)cc(N(C)C)oc12	KDM5B inh 35µM
O=C(CSCc1ccc(F)cc1)N1CCc2c([nH]c3ccccc23)C1c1ccc(Cl)cc1 (stereo not drawn)	KDM5B inh inconclusive, SNCA expr inh 10µM
COCCCNC(=O)c1ccc2c(c1)n(Cc1cccc(F)c1)c(=O)c1ccnn12	KDM5B inh 28µM
COc1ccc(/C=C/c2ccc3c(c2)C(=O)N2CC[C@H](NC(=O)COCC(=O)O)[C@H]2C(=O)N3)cc1	KDM5B inh 22µM
Cc1cn2nc(C(=O)NCc3ccc(C(C)C)cc3)cc2c(N2CCSCC2)n1	KDM5B inh 14µM
COCCNc1ccc2nnc(-c3ccc(OC)cn3)n2n1	KDM5B inh 40µM
C[S+](=O)([O-])Nc1cccc(-c2cc3c(ccn3Cc3cccnc3)c(C3=CCOCC3)n2)c1	KDM5B inh inconclusive
Cc1nn(CC(O)c2ccccc2F)c(=O)c2ccccc12 (stereo not drawn)	none (no result: IP6K1 inh, HEK293 viab, SNCA expr inh)
CC1CCc2c(sc3ncnc(N4CCS(=O)CC4)c23)C1 (stereo not drawn)	none (no result: IP6K1 inh, HEK293 viab, SNCA expr inh)
CC(C)NC(=O)c1cc(-c2ccc(S(C)(=O)=O)cc2)nc2c1cnn2C	KDM5B inh 79µM
COc1ccccc1-c1ccc(C(=O)N2CCC(C(=O)N3CCC(Cc4ccccc4)CC3)CC2)cc1	none (no result: KDM5B inh)
S=C(Nc1ccccc1)N[C@H]1CO[C@H]2[C@@H]1OC[C@@H]2Nc1nccc(-c2ccco2)n1	KDM5B inh 25µM
CCOc1ccccc1NC(=O)c1cc2c(N3CCSCC3)nc(C)cn2n1	KDM5B inh 28µM
Cc1cccc(N(C)C(=O)Cn2c(N3CCc4ccccc4C3)nc(C)cc2=O)c1	KDM5B inh inconclusive, HEK293 viab 11µM, SNCA expr inh inconclusive
COc1ccc(C2(C(=O)N3CCN(c4ncccn4)CC3)CCOCC2)cc1	none
O=C(Nc1cccc(F)c1)c1ccc(Cn2ccn3nc4c(c3c2=O)CCCC4)cc1	KDM5B inh 25µM, SNCA expr inh inconclusive
